# According to PubChem BioAssay:
# “And” between values parts separate entries of the source, which are not always exact repeats. Equal values may be shown once. Results filed as inconclusive are left out. The source made the active and inactive calls.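 How the source made its calls, unless noted: active means normalized viability below 100% at a tested concentration; inactive means the rest.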
# Columns and labels:
# [1] = viability loss in pontine glioma line – cell-based, JHH-DIPG-1, MIPE4.0, CellTiter-Glo, qHTS, dose response (AID 1347062; cut-off not given, nearly all actives have AC50 up to about 27 µM); details: JHH-DIPG-1 viability, CellTiter-Glo ATP luminescence
# [2] = viability loss in pontine glioma line – cell-based, SU-DIPG-IV, MIPE4.0, CellTiter-Glo, qHTS, dose response (AID 1347063; cut-off not given, nearly all actives have AC50 up to about 30 µM;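 further: compound exposure lasted 48 hours before the viability readout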); details: CellTiter-Glo ATP luminescence
# [3] = growth inhibition of DIPG cells – cell-based, MIPE4.0 library, CellTiter-Glo luminescence, qHTS (AID 1347066; cut-off not given, nearly all actives have AC50 up to about 30 µM;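 further: cells exposed to compound for 48 hours before readout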); details: SU-DIPG-VI viability, CellTiter-Glo ATP luminescence
# [4] = JHH-DIPG-1 glioma cell viability, MIPE5.0 library, CellTiter-Glo luminescence, qHTS (AID 1347067; cut-off not given, nearly all actives have AC50 up to about 26 µM;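 further: cells exposed to compound for 48 hours before readout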); details: JHH-DIPG-1 glioma viability, CellTiter-Glo ATP luminescence
# [5] = growth inhibition of DIPG cells – cell-based, MIPE5.0 library, qHTS (AID 1347068; cut-off not given, nearly all actives have IC50 up to about 30 µM); details: SU-DIPG-XXV viability
# [6] = viability loss in pontine glioma line – cell-based, SU-DIPG-XXV, MIPE5.0, CellTiter-Glo, qHTS, dose response (AID 1347065; cut-off not given, nearly all actives have AC50 up to about 26 µM;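 further: cells exposed to compound for 48 hours before ATP readout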); details: CellTiter-Glo ATP luminescence
# [7] = compounds altering HSF1 focus formation in cells – imaging, Selleck Cancer Library (AID 1347162; in the data active means plate-normalised HSF1 focus index below about 0.46); details: human cells, HSF1 nuclear foci imaging, at 10 µM; SSMD: measured here: HSF1 foci SSMD mean; cell count: measured here: cell number; plate-normalised HSF1 focus index: stronger effect = lower value
# [8] = viability loss in pontine glioma line – cell-based, SU-DIPG-XIII, MIPE5.0, CellTiter-Glo, qHTS, dose response (AID 1347064; cut-off not given, nearly all actives have AC50 up to about 23 µM;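 further: cells exposed to compound for 48 hours before the viability read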); details: CellTiter-Glo ATP luminescence
# [9] = drug combination growth inhibition, ovarian cancer – cell-based, oncology-focused library, rucaparib conditional, profiling panel (AID 1508598); details: patient-derived ovarian cancer cells, CellTiter-Glo viability, 144 h, stronger effect = lower value
# [10] = viability loss with induced miR-34 in A549 – imaging, A549 dox-inducible miR-34, nuclei and caspase counts, primary screen (AID 1347080;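 active means compounds whose cell count with miR-34 switched on is under 0.7 times the count with it off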); details: A549 miR-34 inducible, Hoechst nuclei count, 48 h
# [11] = MELAS cybrid and Rieske KO viability enhancers – cell-based, MELAS cybrids, Rieske KO mouse fibroblasts, CellTiter-Glo, primary screen (AID 1508586;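 active means mean z-score across replicates of 1.96 or higher in either the MELAS or the Rieske mutant cell line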;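 further: z relative to plate mean and SD of compound and empty wells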); details: low glucose
# [12] = stronger effect = lower value, cell number ratio, induced over uninduced
# [13] = measured here: relative caspase fold change +Dox/-Dox
# [14] = measured here: total cells with miR-34 induction, stronger effect = lower value
# [15] = measured here: total cells without miR-34 induction
smiles,measurement,setting,value
Cc1ccccc1C(C(=O)NC1CCCCC1)N(C(=O)CNc1ccc(C#N)cc1)c1cccc(F)c1 (stereo not drawn),outcome,[1],inactive
same,outcome,[2],inactive
same,outcome,[3],inactive
same,outcome,[4],inactive
same,outcome,[5],inactive
CC(=O)NCCC(=O)N[C@@H](CCC(N)=O)C(=O)N[C@@H](CO)C(=O)N[C@@H](CCC(N)=O)C(=O)N[C@@H](CCC(N)=O)C(=O)N[C@H](C(=O)N[C@@H](Cc1ccccc1)C(=O)N[C@]1(C)CCCCCC/C=C\CCC[C@@](C)(C(=O)N[C@@H](CCC(N)=O)C(=O)N[C@@H](CC(N)=O)C(N)=O)NC(=O)[C@H](CC(C)C)NC(=O)[C@H](CC(C)C)NC(=O)[C@@H](CCCNC(=N)N)NC(=O)[C@H](Cc2c[nH]c3ccccc23)NC(=O)[C@H](CC(C)C)NC(=O)[C@H](CC(N)=O)NC1=O)[C@H](C)O,outcome,[1],inactive
same,outcome,[6],inactive
same,outcome,[4],inactive
same,outcome,[5],inactive
COc1c(Cl)cc2c([nH]c3cnccc32)c1NC(=O)c1cccnc1C,AC50,[2],2.96 µM (active)
Cc1c(C(=O)Nc2ccc(N3C[C@@H](C)O[C@@H](C)C3)nc2)cccc1-c1ccc(OC(F)(F)F)cc1,AC50,[2],20.9 µM (active)
same,AC50,[6],20.9 µM (active)
same,AC50,[4],23.5 µM (active)
same,SSMD,[7],-6.97
same,cell count,[7],6140
same,plate-normalised HSF1 focus index,[7],0.637 (inactive)
CNc1nc(-c2ccc3c(N)n[nH]c3c2)cc(N2C[C@@H](C(=O)NC3CCCCC3)CC[C@H]2C)n1,AC50,[2],20.9 µM (active)
same,AC50,[8],18.6 µM (active)
same,AC50,[6],6.61 µM (active)
same,AC50,[4],14.8 µM (active)
same,viability,"[9]; at 0.000305 µM, OCI-C5x cells, with rucaparib 10 µM, 100% = cells with rucaparib alone",103% (inactive)
same,viability,"[9]; at 0.000305 µM, OCI-C5x cells, without rucaparib",113% (inactive)
same,viability,"[9]; at 0.000305 µM, OCI-P5x cells, with rucaparib 20 µM, 100% = cells with rucaparib alone",103% (inactive)
same,viability,"[9]; at 0.000305 µM, OCI-P5x cells, without rucaparib",106% (inactive)
same,viability,"[9]; at 0.00122 µM, OCI-C5x cells, with rucaparib 10 µM, 100% = cells with rucaparib alone",124% (inactive)
same,viability,"[9]; at 0.00122 µM, OCI-C5x cells, without rucaparib",115% (inactive)
same,viability,"[9]; at 0.00122 µM, OCI-P5x cells, with rucaparib 20 µM, 100% = cells with rucaparib alone",97.7% (active)
same,viability,"[9]; at 0.00122 µM, OCI-P5x cells, without rucaparib",102% (inactive)
same,viability,"[9]; at 0.00488 µM, OCI-C5x cells, with rucaparib 10 µM, 100% = cells with rucaparib alone",116% (inactive)
same,viability,"[9]; at 0.00488 µM, OCI-C5x cells, without rucaparib",111% (inactive)
same,viability,"[9]; at 0.00488 µM, OCI-P5x cells, with rucaparib 20 µM, 100% = cells with rucaparib alone",100% (inactive)
same,viability,"[9]; at 0.00488 µM, OCI-P5x cells, without rucaparib",104% (inactive)
same,viability,"[9]; at 0.0195 µM, OCI-C5x cells, with rucaparib 10 µM, 100% = cells with rucaparib alone",119% (inactive)
same,viability,"[9]; at 0.0195 µM, OCI-C5x cells, without rucaparib",115% (inactive)
same,viability,"[9]; at 0.0195 µM, OCI-P5x cells, with rucaparib 20 µM, 100% = cells with rucaparib alone",92.7% (active)
same,viability,"[9]; at 0.0195 µM, OCI-P5x cells, without rucaparib",96.7% (active)
same,viability,"[9]; at 0.0781 µM, OCI-C5x cells, with rucaparib 10 µM, 100% = cells with rucaparib alone",117% (inactive)
same,viability,"[9]; at 0.0781 µM, OCI-C5x cells, without rucaparib",120% (inactive)
same,viability,"[9]; at 0.0781 µM, OCI-P5x cells, with rucaparib 20 µM, 100% = cells with rucaparib alone",102% (inactive)
same,viability,"[9]; at 0.0781 µM, OCI-P5x cells, without rucaparib",98.2% (active)
same,viability,"[9]; at 0.313 µM, OCI-C5x cells, with rucaparib 10 µM, 100% = cells with rucaparib alone",107% (inactive)
same,viability,"[9]; at 0.313 µM, OCI-C5x cells, without rucaparib",113% (inactive)
same,viability,"[9]; at 0.313 µM, OCI-P5x cells, with rucaparib 20 µM, 100% = cells with rucaparib alone",91% (active)
same,viability,"[9]; at 0.313 µM, OCI-P5x cells, without rucaparib",91.1% (active)
same,viability,"[9]; at 1.25 µM, OCI-C5x cells, with rucaparib 10 µM, 100% = cells with rucaparib alone",112% (inactive)
same,viability,"[9]; at 1.25 µM, OCI-C5x cells, without rucaparib",122% (inactive)
same,viability,"[9]; at 1.25 µM, OCI-P5x cells, with rucaparib 20 µM, 100% = cells with rucaparib alone",90% (active)
same,viability,"[9]; at 1.25 µM, OCI-P5x cells, without rucaparib",93.4% (active)
same,viability,"[9]; at 5 µM, OCI-C5x cells, with rucaparib 10 µM, 100% = cells with rucaparib alone",67.5% (active)
same,viability,"[9]; at 5 µM, OCI-C5x cells, without rucaparib",155% (inactive)
same,viability,"[9]; at 5 µM, OCI-P5x cells, with rucaparib 20 µM, 100% = cells with rucaparib alone",22.3% (active)
same,viability,"[9]; at 5 µM, OCI-P5x cells, without rucaparib",84.2% (active)
CNC(=O)[C@H](CC1=CN=C2C=CCC=C12)NC(=O)[C@@H](CC(=O)NO)CC(C)C,AC50,[2],0.0372 µM (active)
same,AC50,[3],0.0332 µM (active)
COc1ccc(CCC(=O)Nc2nc3ccc(Cl)cc3s2)cc1OC,outcome,[1],inactive
same,outcome,[4],inactive
same,outcome,[5],inactive
same,fold change,[10]; [12],0.879 (inactive)
same,fold change,[10]; [13],0.345
same,cell count,[10]; [14],7570
same,cell count,[10]; [15],8610
same,z-score,"[11]; MELAS cybrid survival, CellTiter-Glo 48 h, stronger effect = higher value",1.34 (inactive)
same,z-score,"[11]; Rieske KO mouse fibroblast survival, CellTiter-Glo 72 h",-0.214
O=C1NC(=O)/C(=C/c2ccc(-c3ccc(F)cc3O)o2)S1,outcome,[1],inactive
same,outcome,[4],inactive
same,fold change,[10]; [12],1.04 (inactive) and 0.983 (inactive)
same,fold change,[10]; [13],2.12 and 0.302
same,cell count,[10]; [14],6690 and 5950
same,cell count,[10]; [15],6460 and 6050
COCCOC(=O)C1=C(C)NC2=C(C(=O)CC(c3ccccc3OC)C2)C1c1cccc(O)c1 (stereo not drawn),outcome,[1],inactive
same,outcome,[3],inactive
same,outcome,[5],inactive
CO/N=C(/C(=O)N[C@@H]1C(=O)N2C(C(=O)O)=C(CSC(=O)c3ccco3)CS[C@H]12)c1csc(N)n1,AC50,[2],23.5 µM (active)
